Source: PubChem BioAssay AID493200 (National Center for Advancing Translational Sciences (NCATS), 2011)
Results filed as inconclusive are left out. A number with no mark means an inactive call. Active and inactive are the calls of the source. Calls follow the shape of the dose curve; as a rule, active = well fitted activation curve with a large enough effect; inconclusive = small, poorly fitted or top-dose-only effect; inactive = no such curve, though single readings can be large or run the other way.

experiment: qHTS Assay for Rab9 Promoter Activators: Initial hit validation from the primary screen; details: Huh7 Rab9 promoter luciferase reporter, 24 h; series mostly up to 46.1 µM; activation: at the top concentration; as to activation: % of control where 0% means no effect
Method in brief: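 Huh7 cells stably carrying a Rab9 promoter–luciferase construct, plated in reduced-serum medium with 10% FBS, rested 2 h, then exposed to compounds in DMSO for 24 h at 37C. Luminescence read 10 min after adding Amplite luciferase reagent.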
Potency is read from the fitted curve at half-maximal effect.

Compound | activation [%] | Potency
CC1CN(C(=O)c2ccncc2)CC(C)O1 (centres undefined) | -3.44 | –
COC(=O)c1ccc(NC(=O)c2ccc3nc(C)sc3c2)cc1 | – | 560 nM (active)
CCOc1ccc(S(=O)(=O)NCc2ccccc2)cc1C(N)=O | -17.8 | –
CCOC(=O)CSc1nc2cc3c(cc2cc1C#N)OCO3 | – | 888 nM (active)
CCOCC(=O)Nc1c(C(=O)Nc2ccc3c(c2)OCCO3)oc2ccccc12 | – | 628 nM (active)
COc1ccc(S(=O)(=O)NC(C(=O)NCCc2ccccn2)C(C)C)cc1 (centres undefined) | 1.37 | –
O=S(=O)(c1cccs1)N1CCN(c2ncccn2)CC1 | 2.9 | –
Cc1ccc(NC(=O)NC(=O)c2ccccc2)cc1F | – | 445 nM (active)
CCCCCCC(=O)Nc1ccc(C(=O)N/N=C/c2cccnc2)cc1 | 13.3 | –
CCC(=O)N1c2ccccc2NC2=C(C(=O)CCC2)C1c1ccc(N(C)C)cc1 (centres undefined) | -5.08 | –
CN(C)C(CNC(=O)CNC(=O)c1ccc2ccccc2c1)c1ccccc1 (centres undefined) | -1.55 | –
CC1CC(C)CN(CC(=O)N2CCOCC2)C1 (centres undefined) | -1.53 | –
COc1ccc(C(c2nnnn2CCc2ccccc2)N2CCN(C3CCCC3)CC2)cc1 (centres undefined) | -10.4 | –
CCOc1cc(C2C(C#N)=C(N)Oc3n[nH]c(C)c32)ccc1OCCN1CCOCC1 (centres undefined) | 0.655 | –
CCCNC(=O)C1CCN(S(=O)(=O)c2ccc3[nH]c(=O)ccc3c2)CC1 | -0.573 | –
Cc1ccccc1NC(=O)Cc1nc(COC(=O)CC(C)c2ccccc2)cs1 (centres undefined) | -3 | –
CCCCn1c(Nc2ccc(OC)cc2)nc2ccccc21 | 5.74 | –

Compound | activation [%] | Potency
COc1ccc(C)cc1N(C(=O)CNC(=O)c1ccco1)C(C(=O)NC1CCCC1)c1cccnc1 (centres undefined) | -0.431 | –
Cc1ccccc1NC(=O)CSc1ccc(-c2cccnc2)nn1 | 2.88 | –
CC1CCCN(S(=O)(=O)c2ccc(C(=O)Nc3nnc(-c4ccncc4)o3)cc2)C1 (centres undefined) | -34.8 | –
COc1ccccc1N(C(=O)c1snc(C(N)=O)c1N)C(C(=O)NC1CCCCC1)c1cccc(OC)c1OC (centres undefined) | -25.6 | –
O=C(NCCc1c[nH]c2ccccc12)C(=O)NCC(c1ccco1)N1CCN(c2ccccc2F)CC1 (centres undefined) | -1.77 | –
CC(=O)Nc1nnc(SCC(=O)NCCOc2ccccc2)s1 | -3.72 | –
O=C(O)C1=CC[C@@H](c2ccc(Cl)cc2)N(S(=O)(=O)c2ccc(Cl)cc2)[C@H]1c1ccccc1 | -13.5 | –
O=C(N/N=C/c1ccc(-c2ccc(Br)cc2)o1)c1ccc2c(c1)OCO2 | 3.2 | –
Nc1ccc(C(=O)Nc2ccccc2N)cc1 | – | 15800 nM (active)
Cc1ccc(C(=O)NCc2ccc3c(c2)OCO3)cc1C | – | 25000 nM (active)
Brc1ccccc1-c1nnc(CSc2nnc3sc4ccccc4n23)o1 | 11.5 | –
COc1ccccc1C(=O)Nc1nnc(SCC(=O)NC2CCCC2)s1 | – | 888 nM (active)
COCCNC(=O)C1CCC(CNS(=O)(=O)c2ccc(F)cc2)CC1 (centres undefined) | -4.18 | –
Cc1ccc(CNC(=O)Nc2ccc(C)cc2)cc1 | – | 19900 nM (active)
CN(C)C(=O)[C@H]1C[C@H]1[C@@H](O)[C@H](CO)NC(=O)[C@H](COCc1ccccc1)NC(=O)OC(C)(C)C | -1.21 | –
Cc1csc(NC(=O)CSc2nnc(-c3ccncc3)o2)n1 | – | 25000 nM (active)
NNC(=O)c1cccc(S(=O)(=O)Nc2cc(Cl)ccc2Cl)c1 | -1.11 | –
